According to PubChem BioAssay (NCATS):
Results filed as inconclusive are left out. Active and inactive are the calls of the source. Calls come from the whole dose curve; as a rule, active = well fitted inhibition curve with a large enough effect; inconclusive = small, poorly fitted or top-dose-only effect; inactive = flat fitted curve, though single readings scatter.

Columns and labels:
[1] = qHTS profiling for inhibitors of Plasmodium falciparum proliferation (AID 504749);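 note: 0% = DMSO vehicle and full inhibition = artemisinin control; nearly all actives have a fitted effect of over 60% in size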; conditions: P. falciparum in erythrocytes, SYBR Green DNA, 72 h
Outline: (§1)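 Parasite proliferation within erythrocytes, 72 h exposure. Endpoint: SYBR Green I fluorescence after overnight lysis at room temperature. Controls: 0.29 uM artemisinin, DMSO.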

[2] = tested on: 3D7; assay: as above; conditions: P. falciparum in erythrocytes, SYBR Green DNA, 72 h; series mostly up to 28.7 µM
Outline: as §1

[3] = tested on: 7G8; assay: as above; conditions: P. falciparum in erythrocytes, SYBR Green DNA, 72 h; series mostly up to 28.7 µM
Outline: as §1

[4] = tested on: AA1029; assay: as above; conditions: P. falciparum in erythrocytes, SYBR Green DNA, 72 h; series mostly up to 28.7 µM
Outline: as §1

[5] = tested on: AS120; assay: as above; conditions: P. falciparum in erythrocytes, SYBR Green DNA, 72 h; series mostly up to 28.7 µM
Outline: as §1

[6] = tested on: ATS189; assay: as above; conditions: P. falciparum in erythrocytes, SYBR Green DNA, 72 h; series mostly up to 28.7 µM
Outline: as §1

[7] = tested on: ATS95; assay: as above; conditions: P. falciparum in erythrocytes, SYBR Green DNA, 72 h; series mostly up to 28.7 µM
Outline: as §1

[8] = tested on: C2A; assay: as above; conditions: P. falciparum in erythrocytes, SYBR Green DNA, 72 h; series mostly up to 28.7 µM
Outline: as §1

[9] = tested on: CP185; assay: as above; conditions: P. falciparum in erythrocytes, SYBR Green DNA, 72 h; series mostly up to 28.7 µM
Outline: as §1

[10] = tested on: CP191; assay: as above; conditions: P. falciparum in erythrocytes, SYBR Green DNA, 72 h; series mostly up to 28.7 µM
Outline: as §1

[11] = tested on: CP192; assay: as above; conditions: P. falciparum in erythrocytes, SYBR Green DNA, 72 h; series mostly up to 28.7 µM
Outline: as §1

[12] = tested on: CP194; assay: as above; conditions: P. falciparum in erythrocytes, SYBR Green DNA, 72 h; series mostly up to 28.7 µM
Outline: as §1

[13] = tested on: CP201; assay: as above; conditions: P. falciparum in erythrocytes, SYBR Green DNA, 72 h; series mostly up to 28.7 µM
Outline: as §1

[14] = at 28.7 µM (top of the series), parasite line A
[15] = at 28.7 µM (top of the series), parasite line B
[16] = at 12.8 µM (top of the series), parasite line A
[17] = at 12.8 µM (top of the series), parasite line B

CC(C)c1cc2c(cc1S(=O)(=O)O)[C@@]1(C)CCC[C@@](C)(C(=O)O)[C@@H]1CC2
inactive: activity, negative = inhibition [1, 14] 12.2% | activity, negative = inhibition [1, 15] -0.445% | Potency [2] | Potency [3] | Potency [4] | Potency [5] | Potency [6] | Potency [7] | Potency [8] | Potency [9] | outcome [10] | outcome [11] | outcome [12] | outcome [13]

NS(=O)(=O)c1ccc(C(=O)O)cc1
inactive: activity, negative = inhibition [1, 14] 18.9% | activity, negative = inhibition [1, 15] 11.1% | Potency [2] | Potency [3] | Potency [4] | Potency [5] | Potency [6] | Potency [7] | Potency [8] | Potency [9] | outcome [10] | outcome [11] | outcome [12] | outcome [13]

Cc1ccc(S(=O)(=O)NC(=O)NC2CCCCC2)cc1
inactive: activity, negative = inhibition [1, 14] -9.84% | activity, negative = inhibition [1, 15] 5.26% | Potency [2] | Potency [3] | Potency [4] | Potency [5] | Potency [6] | Potency [7] | Potency [8] | Potency [9] | outcome [10] | outcome [11] | outcome [12] | outcome [13]

Cc1cccc(C)c1NC(=O)CC12CCCN1CCC2
inactive: activity, negative = inhibition [1, 14] 2.82% | activity, negative = inhibition [1, 15] 0.226% | Potency [2] | Potency [3] | Potency [4] | Potency [5] | Potency [6] | Potency [7] | Potency [8] | Potency [9] | outcome [10] | outcome [11] | outcome [12] | outcome [13]

O=C(Cn1ccnc1[N+](=O)[O-])NCCO
inactive: activity, negative = inhibition [1, 14] 4.18% | activity, negative = inhibition [1, 15] -2.11% | Potency [2] | Potency [3] | Potency [4] | Potency [5] | Potency [6] | Potency [7] | Potency [8] | Potency [9] | outcome [10] | outcome [11] | outcome [12] | outcome [13]

COc1ccc(O)cc1
inactive: activity, negative = inhibition [1, 14] -6.25% | activity, negative = inhibition [1, 15] -15.4% | Potency [2] | Potency [3] | Potency [4] | Potency [5] | Potency [6] | Potency [7] | Potency [8] | Potency [9] | outcome [10] | outcome [11] | outcome [12] | outcome [13]

NS(=O)(=O)c1cc2c(cc1C(F)(F)F)NCNS2(=O)=O
inactive: activity, negative = inhibition [1, 16] 2.71% | activity, negative = inhibition [1, 17] 5.88% | Potency [2] | Potency [3] | Potency [4] | Potency [5] | Potency [6] | Potency [7] | Potency [8] | Potency [9] | outcome [10] | outcome [11] | outcome [12] | outcome [13]

CCOc1ccc(C(=O)OCCN(CC)CC)cc1
inactive: activity, negative = inhibition [1, 14] 11.5% | activity, negative = inhibition [1, 15] 3.64% | Potency [2] | Potency [3] | Potency [4] | Potency [5] | Potency [6] | Potency [7] | Potency [8] | Potency [9] | outcome [10] | outcome [11] | outcome [12] | outcome [13]

C[C@@H]1O[C@@H](OC[C@H]2O[C@@H](Oc3c(-c4ccc(O)c(O)c4)oc4cc(O)cc(O)c4c3=O)[C@H](O)[C@@H](O)[C@@H]2O)[C@H](O)[C@H](O)[C@H]1O
inactive: activity, negative = inhibition [1, 14] 3.3% | activity, negative = inhibition [1, 15] 8.33% | Potency [2] | Potency [3] | Potency [4] | Potency [5] | Potency [6] | Potency [7] | Potency [8] | Potency [9] | outcome [10] | outcome [11] | outcome [12] | outcome [13]

CCCC(O)C(CC)CO (stereo unspecified)
inactive: activity, negative = inhibition [1, 14] 12.2% | activity, negative = inhibition [1, 15] 6.77% | Potency [2] | Potency [3] | Potency [4] | Potency [5] | Potency [6] | Potency [7] | Potency [8] | Potency [9] | outcome [10] | outcome [11] | outcome [12] | outcome [13]

CCN(CC)CC1CCCCN1CC(=O)N1c2ccccc2C(=O)Nc2cccnc21 (stereo unspecified)
inactive: activity, negative = inhibition [1, 14] 6.16% | activity, negative = inhibition [1, 15] 1.05% | Potency [2] | Potency [3] | Potency [4] | Potency [5] | Potency [6] | Potency [7] | Potency [8] | Potency [9] | outcome [10] | outcome [11] | outcome [12] | outcome [13]

CC(C)(C)C(=O)OCOC(=O)[C@@H]1N2C(=O)[C@@H](NC(=O)[C@H](N)c3ccccc3)[C@H]2SC1(C)C
inactive: activity, negative = inhibition [1, 16] -1.26% | activity, negative = inhibition [1, 17] -15.3% | Potency [2] | Potency [3] | Potency [4] | Potency [5] | Potency [6] | Potency [7] | Potency [8] | Potency [9] | outcome [10] | outcome [11] | outcome [12] | outcome [13]

CCCCCCCCCCCCCCCCCCO
inactive: activity, negative = inhibition [1, 14] 2.93% | activity, negative = inhibition [1, 15] 2.31% | Potency [2] | Potency [3] | Potency [4] | Potency [5] | Potency [6] | Potency [7] | Potency [8] | Potency [9] | outcome [10] | outcome [11] | outcome [12] | outcome [13]

CCc1nnc(NS(=O)(=O)c2ccc(N)cc2)s1
inactive: activity, negative = inhibition [1, 14] 10.2% | activity, negative = inhibition [1, 15] 10.5% | Potency [2] | Potency [3] | Potency [4] | Potency [5] | Potency [6] | Potency [7] | Potency [8] | Potency [9] | outcome [10] | outcome [11] | outcome [12] | outcome [13]

O=C(O)CCC(=O)O
inactive: activity, negative = inhibition [1, 14] 10.3% | activity, negative = inhibition [1, 15] 13.7% | Potency [2] | Potency [3] | Potency [4] | Potency [5] | Potency [6] | Potency [7] | Potency [8] | Potency [9] | outcome [10] | outcome [11] | outcome [12] | outcome [13]

O=C(Cn1ccnc1[N+](=O)[O-])NCc1ccccc1
inactive: activity, negative = inhibition [1, 14] 12.6% | activity, negative = inhibition [1, 15] 10.2% | Potency [2] | Potency [3] | Potency [4] | Potency [5] | Potency [6] | Potency [7] | Potency [8] | Potency [9] | outcome [10] | outcome [11] | outcome [12] | outcome [13]

NC(=O)CC[C@@H](N)C(=O)O
inactive: activity, negative = inhibition [1, 14] 3.38% | activity, negative = inhibition [1, 15] 6.23% | Potency [2] | Potency [3] | Potency [4] | Potency [5] | Potency [6] | Potency [7] | Potency [8] | Potency [9] | outcome [10] | outcome [11] | outcome [12] | outcome [13]

COc1ccc(C(=O)NCc2ccc(OCCN(C)C)cc2)cc1OC
inactive: activity, negative = inhibition [1, 14] -0.299% | activity, negative = inhibition [1, 15] -0.981% | Potency [2] | Potency [3] | Potency [4] | Potency [5] | Potency [6] | Potency [7] | Potency [8] | Potency [9] | outcome [10] | outcome [11] | outcome [12] | outcome [13]

OCc1ccc(Cl)cc1Cl
inactive: activity, negative = inhibition [1, 14] -3.83% | activity, negative = inhibition [1, 15] -17.4% | Potency [2] | Potency [3] | Potency [4] | Potency [5] | Potency [6] | Potency [7] | Potency [8] | Potency [9] | outcome [10] | outcome [11] | outcome [12] | outcome [13]

O=C(O)c1ccc(OCCCOc2ccc(C(=O)O)cc2)cc1
inactive: activity, negative = inhibition [1, 14] 0.28% | activity, negative = inhibition [1, 15] 9.9% | Potency [2] | Potency [3] | Potency [4] | Potency [5] | Potency [6] | Potency [7] | Potency [8] | Potency [9] | outcome [10] | outcome [11] | outcome [12] | outcome [13]

O=C(O)c1cc(=O)c2ccccc2o1
inactive: activity, negative = inhibition [1, 14] -22.1% | activity, negative = inhibition [1, 15] 5.99% | Potency [2] | Potency [3] | Potency [4] | Potency [5] | Potency [6] | Potency [7] | Potency [8] | Potency [9] | outcome [10] | outcome [11] | outcome [12] | outcome [13]

CC(CSC(=O)c1ccccc1)C(=O)N1C[C@@H](Sc2ccccc2)C[C@H]1C(=O)O (stereo partly specified)
inactive: activity, negative = inhibition [1, 14] 13% | activity, negative = inhibition [1, 15] 2.24% | Potency [2] | Potency [3] | Potency [4] | Potency [5] | Potency [6] | Potency [7] | Potency [8] | Potency [9] | outcome [10] | outcome [11] | outcome [12] | outcome [13]

O=C(O)c1ccccc1C(=O)Nc1ccc(S(=O)(=O)Nc2nccs2)cc1
inactive: activity, negative = inhibition [1, 14] 16.3% | activity, negative = inhibition [1, 15] 12.3% | Potency [2] | Potency [3] | Potency [4] | Potency [5] | Potency [6] | Potency [7] | Potency [8] | Potency [9] | outcome [10] | outcome [11] | outcome [12] | outcome [13]

CC(=O)NCc1c(I)c(NC(C)=O)c(I)c(C(=O)O)c1I
inactive: activity, negative = inhibition [1, 14] 10.9% | activity, negative = inhibition [1, 15] 6.96% | Potency [2] | Potency [3] | Potency [4] | Potency [5] | Potency [6] | Potency [7] | Potency [8] | Potency [9] | outcome [10] | outcome [11] | outcome [12] | outcome [13]
